# Screening results from PubChem BioAssay.
# Hits are enriched below; roughly 3.8% of the tested compounds scored in any of these assays.
# A1 inh = inhibitors of the anti-apoptotic protein A1, read as caspase activation; MEF A1-2A-BIM cells, Caspase-Glo 3/7 luminescence, 3 h; percent of clofoctol response, vehicle zero; caspase activation, % (concentration not given with the values); 330,000 compounds, 0.066% hits; AID 2462;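 active = over half of replicate activation scores above 10%, or exactly half above 10 with the replicate mean above 10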
# Beta apoptosis = blocks beta cell apoptosis; protection from apoptosis, % (no concentration beside the values); 300,000 compounds, 0.8% hits; INS-1E cytokine-induced death, ATP luminescence, 48 h; percent of positive-control rescue, neutral wells zero;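 active = Every replicate reaches about 75%, or at least half do and their mean reaches it too, limit read from the data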;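 also: 0% = cytokine-treated negative control wells and 100% = positive control rescue; higher means more ATP so stronger rescue from cytokine killing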
# NTR1 agonist = NTR1 (human) agonism; P30989; NTR1-U2OS beta-arrestin-GFP spot imaging, agonist mode; activation, % at 20 µM; 330,000 compounds, 0.17% hits;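 active = activation at or above 40% of the spot to cytoplasm intensity ratio, with at least 20 cells analyzed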;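 also: 0% = DMSO without peptide and 100% = 100 nM NTR1 peptide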
# Target sequence (P30989 whole entry, looked up): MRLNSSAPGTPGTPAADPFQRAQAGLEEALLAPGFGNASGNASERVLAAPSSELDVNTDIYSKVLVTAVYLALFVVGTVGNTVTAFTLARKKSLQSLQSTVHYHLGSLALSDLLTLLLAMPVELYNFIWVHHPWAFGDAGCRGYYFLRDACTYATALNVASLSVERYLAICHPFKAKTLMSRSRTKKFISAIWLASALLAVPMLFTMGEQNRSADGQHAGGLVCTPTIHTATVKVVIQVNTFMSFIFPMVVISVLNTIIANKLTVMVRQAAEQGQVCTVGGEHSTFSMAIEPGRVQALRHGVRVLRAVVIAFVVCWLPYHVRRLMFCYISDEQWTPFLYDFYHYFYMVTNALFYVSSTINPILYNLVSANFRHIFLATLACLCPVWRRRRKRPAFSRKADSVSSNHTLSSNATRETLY
# 697 NFkB inh = lowers PMA/ionomycin-induced NF-kB signal in 697 B cells; AID 435022; 697 B-cell NF-kB luciferase reporter, 16 h; inhibition, % at 4 µM; 330,000 compounds, 0.33% hits; in the data active = inhibition above about 35%
# Jurkat NFkB inh = lowers PMA/ionomycin-induced NF-kB signal in Jurkat cells; PMA/ionomycin-induced NF-kB luciferase reporter, luminescence; inhibition, % at 4 µM; 330,000 compounds, 0.53% hits; AID 435003; in the data active = inhibition above about 50%
# Mdm2 MdmX PPI = inhibitors of human Mdm2/MdmX interaction; inhibition, % at 8 µM; 330,000 compounds, 3% hits; AID 485346; O15151+Q00987; SaOS-2 split-luciferase Mdm2/MdmX complementation, luminescence;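 active = inhibition of at least 50% at 8 µM in the primary screen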
# Mdm2-MdmX conf = human Mdm2/MdmX binding inhibition, confirmed; shares compounds with Mdm2 MdmX PPI; luminescent assay; inhibition, % at 8 µM; 10,000 compounds, 55% hits; AID 489028; in the data active = inhibition above about 40%
# Full FLuc ctr = inhibits full-length luciferase, flagging false Mdm2/MdmX hits; shares compounds with Mdm2 MdmX PPI; SaOS-2 full-length luciferase counterscreen, luminescence; inhibition, % at 8 µM; 6,200 compounds, 77% hits; AID 504607;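 active = mean inhibition at 8 µM reaching about 37%, which flags the compound as non-specific, limit read from the data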;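 also: p53-null SaOS-2 cells with luciferase driven by a doxycycline-inducible promoter; compound on cells about two nights before reading with doxycycline added after day one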
# * marks the source's active call; other numbers are inactive results; · = no result shown.
SMILES,A1 inh,Beta apoptosis,NTR1 agonist,697 NFkB inh,Jurkat NFkB inh,Mdm2 MdmX PPI,Mdm2-MdmX conf,Full FLuc ctr
CN(C)/C=C/c1c([N+](=O)[O-])c2ccc(O)cc2n1-c1ccccc1,2,-17,6,-9,5,61*,68*,54*
Cc1cccc(C(=O)O/N=C(\N)c2ccccn2)c1,-9,10,-1,-106,-32,65*,63*,100*
Cc1nc2ccccc2c(N)c1C(=O)/C=C/c1ccccc1,-1,8,10,-35,14,76*,33,75*
COc1ccc(N2CCN(S(=O)(=O)c3cc(-c4cc(C)no4)ccc3C(C)C)CC2)cc1,2,0,0,-73,23,51*,37,·
Cc1cccc(-n2nc3c([n+]2[O-])CCc2nonc2-3)c1C,1,-5,0,-8,6,-4,·,·
CN(C)S(=O)(=O)c1cccc(C(=O)Nc2ccc(C(=O)Nc3cccc(S(N)(=O)=O)c3)cc2)c1,0,5,4,13,-8,41,·,·
CCOC(=O)c1c(NC(C)=O)sc2c(OCC(O)CNC(C)(C)C)c(Br)ccc12 (centres undefined),0,12,13,-12,6,100*,100*,54*
COCCn1c(C)cc(C(=O)CSc2nnc3ccccn23)c1C,-5,4,-2,-38,-18,54*,62*,113*
COc1cc(C2SCC(=O)N2Cc2ccccc2)cc(OC)c1OC (centres undefined),0,-5,0,5,3,-3,·,·
CC(NCC(O)COC1CCC(C(C)(C)C)CC1)c1ccccc1 (centres undefined),0,5,12,18,5,55*,36,77*
O=c1[nH]c(/C=C/c2cccc3ccccc23)nc2ccccc12,-2,41,8,12,-22,44,·,·
O=C1OC2(CCCCC2)OC(=O)C1=CNc1ccc2c(c1)OCO2,-1,-1,-1,6,-5,-13,·,·
Cc1ccc(-c2nn(-c3ccccc3)cc2CSC(=N)N)cc1,1,19,10,-21,-3,52*,6,·
CN1C=CC(=C2C(=O)c3ccccc3C2=O)C=C1,·,·,0,-117,-75,-16,·,·
O=[N+]([O-])c1ccc(S(=O)(=O)CC(CN2CCCCC2)N2CCCCC2)cc1 (centres undefined),1,0,12,-9,41,100*,94*,51*
COc1ccc(-c2nnn(Cc3ccccc3)n2)cc1OC,-1,-9,0,-3,-1,17,·,·
O=C(COC(=O)c1c2c(nc3ccccc13)CCN(Cc1ccccc1)C2)Nc1c(F)cccc1F,0,-1,9,22,20,72*,68*,76*
Cc1nc(Nc2cccc(C(F)(F)F)c2)nc2c1C(=O)CC(C)C2 (centres undefined),1,8,-2,-6,-7,54*,12,·
Cc1ccccc1OCC(=O)Nc1nnc(COc2ccccc2)s1,0,-7,1,1,-8,-9,·,·
Cc1c(C(C)(C)C)s/c(=N/S(=O)(=O)c2ccccc2)n1C,-1,-1,1,2,-11,9,·,·
Cc1noc(C)c1NC(=O)N(C)C[C@H]1Oc2c(NC(=O)Nc3ccc(C(F)(F)F)cc3)cccc2C(=O)N([C@H](C)CO)C[C@@H]1C,-1,-14,1,11,27,17,·,·
CSc1nc(N(C)NC(=O)c2ccccc2)c2ccccc2n1,0,13,1,9,49,56*,52*,69*
Cc1nc(N)nc(N)c1CCCc1ccc(Cl)c(Cl)c1,0,5,4,-43,11,68*,57*,50*
